According to PubChem BioAssay (EPA / NIEHS):
Calls of active or inactive are those of the source. Rule for the calls: active = hit-call score of the fitted dose curve at least 0.9, where 1 is the maximum; inactive = score below 0.9.

target: Hypoxia-inducible factor 1-alpha (Homo sapiens) (UniProt Q16665); assay: ATG_HIF1a_CIS: Attagene CIS-FACTORIAL HepG2 Assay for human Hypoxia Inducible Factor 1 (HIF1A) (AID 2282951); details: HepG2 Attagene cis-factorial HIF1a reporter transcription; actives raise or lower the signal
Experimental: ATG_CIS is a cell-based, multiplexed-readout assay that uses HepG2, a human liver cell line, with measurements taken at 24 hours after chemical dosing in a 24-well plate.ATG_HIF1a_CIS is one of 52 assay component(s) measured or calculated from the ATG_CIS assay. It is designed to make measurements of mRNA induction, a form of inducible reporter, as detected with fluorescence intensity signals by Reverse transcription polymerase chain reaction (RT-PCR) and Capillary electrophoresis technology.Data from the assay component ATG_HIF1a_CIS was analyzed into 1 assay endpoint. This assay endpoint, ATG_HIF1a_CIS, was analyzed with bidirectional fitting relative to DMSO as the negative control and baseline of activity. Using a type of inducible reporter, measures of mRNA for gain or loss-of-signal activity can be used to understand the reporter gene at the transcription factor-level as they relate to the gene HIF1A. Furthermore, this assay endpoint can be referred to as a primary readout, because this assay has produced multiple assay endpoints where this one serves a reporter gene function. To generalize the intended target to other relatable targets, this assay endpoint is annotated to the dna binding intended target family, where the subfamily is basic helix-loop-helix protein.
Human liver HepG2 cells are transiently transfected with multiple reporter transcription units (MRTUs) in 6-well plates using FuGene 6 reagent (Roche; 3 ml FuGene/1 mg DNA). The MRTU constructs are regulated by a cis-regulating element (promoter). […] A major difference between the CIS and TRANS system is that in CIS activities of endogenous TFs are measured, whereas the TRANS assay evaluates changes in activities of exogenous, chimeric NR-Gal4 proteins. […] At the end of 24 hour incubation, total RNA was isolated using TriZol reagent (Invitrogen). The isolated RNA is then reverse-transcribed using oligo(dT) primer and Mo-MLV reverse transcriptase (Invitrogen) with DNAse I (Ambion) treatment for 30 min. The one-tenth of the produced cDNA was amplified by PCR using Taq DNA polymerase (Invitrogen) and two reporter sequence-specific primers. The PCR products were fluorescently labeled by primer extension with 6-arboxyfluorescein (6-FAM) 5'-labeled reporter sequence-specific primer (2 min at 95 C, 20 s at 68 C and 10 min at 72 C) and these products were digested with 5U of HpaI (New England Biolabs) for 2h at 37 C. The fragments were purified using Qiaquick PCR columns (Qiagen), analyzed on an ABI 3130xL genetic analyzer (Applied Biosystems) with peak positions identified by using a set of X-rhodamine (ROX)-labeled MapMarker1000 molecular weight standards (BioVentures). The raw capillary electrophoresis data was processed using Attagraph software (Attagene).

Hypoxia-inducible factor 1-alpha (Homo sapiens), sequence (Q16665 whole entry, looked up): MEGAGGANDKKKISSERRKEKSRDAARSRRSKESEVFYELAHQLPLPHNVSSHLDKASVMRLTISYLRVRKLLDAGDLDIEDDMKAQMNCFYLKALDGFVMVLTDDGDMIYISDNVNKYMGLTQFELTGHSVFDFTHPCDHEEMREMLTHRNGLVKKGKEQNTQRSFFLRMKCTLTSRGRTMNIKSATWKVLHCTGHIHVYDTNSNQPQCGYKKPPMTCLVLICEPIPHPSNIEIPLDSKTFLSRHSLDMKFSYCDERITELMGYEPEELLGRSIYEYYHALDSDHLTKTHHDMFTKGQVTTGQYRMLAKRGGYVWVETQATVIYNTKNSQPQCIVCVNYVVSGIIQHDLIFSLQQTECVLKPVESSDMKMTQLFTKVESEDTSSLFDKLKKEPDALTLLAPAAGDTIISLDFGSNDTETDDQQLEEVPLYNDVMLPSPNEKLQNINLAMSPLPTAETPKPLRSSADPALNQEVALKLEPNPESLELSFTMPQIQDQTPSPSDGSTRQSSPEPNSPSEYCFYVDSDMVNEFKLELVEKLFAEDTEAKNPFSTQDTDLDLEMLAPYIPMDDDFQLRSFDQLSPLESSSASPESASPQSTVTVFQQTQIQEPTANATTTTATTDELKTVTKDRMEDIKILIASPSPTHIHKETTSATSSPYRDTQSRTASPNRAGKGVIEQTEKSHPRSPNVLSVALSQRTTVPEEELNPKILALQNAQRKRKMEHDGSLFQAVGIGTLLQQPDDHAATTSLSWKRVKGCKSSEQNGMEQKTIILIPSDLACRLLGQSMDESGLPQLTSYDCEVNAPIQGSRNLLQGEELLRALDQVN

Q: With `CCCCCCCCCO` as the molecule, how does the outcome read?
A: Its outcome is “inactive”.

Q: Which outcome does the source give for `C=CCOCC(O)CO` (stereo not given) here?
A: Its outcome is “inactive”.

Q: With `CCCCCCCCOC(C)=O` as the molecule, how does the outcome read?
A: The outcome was “inactive”.

Q: `CC(C)(C)C1CCC(O)CC1` (stereo not given) was tested. Which outcome did it give?
A: Its outcome is “inactive”.

Q: How did the outcome turn out when `CC(=O)CC(C)(C)C1CCCCC1` was run?
A: The outcome was “inactive”.

Q: `NNC(=O)OCc1ccccc1` was tested. Which outcome did it give?
A: Its outcome is “inactive”.

Q: For `CCC=C(C)C=O`, which outcome is on record?
A: Its outcome is “inactive”.

Q: Which outcome does the source give for `CCC(=O)OC(C)(C)C1CC=C(C)CC1` (stereo not given) here?
A: The outcome was “inactive”.

Q: How did the outcome turn out when `CCCCCCCCCCCCCCCCCC(=O)OCCCCCCCCCCCCCC(C)C` was run?
A: Its outcome is “inactive”.

Q: How did the outcome turn out when `CC/C=C\CCOC(C)OCC` (stereo not given) was run?
A: Its outcome is “inactive”.

Q: Which outcome does the source give for `CCCCCC#CC(=O)OC` here?
A: Its outcome is “inactive”.

Q: With `c1ccc(Cc2ccccc2)cc1` as the molecule, how does the outcome read?
A: The outcome was “inactive”.

Q: With `CCCC1CCOC(C)S1` (stereo not given) as the molecule, how does the outcome read?
A: Its outcome is “inactive”.

Q: Which outcome does the source give for `CCCCCCCC(=O)N(C)C` here?
A: Its outcome is “inactive”.

Q: `CCCc1ccc(O)cc1` was tested. Which outcome did it give?
A: The outcome was “inactive”.

Q: With `CC1(C)[C@H](C=C(Cl)Cl)[C@H]1C(=O)OCc1cccc(Oc2ccccc2)c1` as the molecule, how does the outcome read?
A: Its outcome is “inactive”.

Q: `CCOC(=O)CCCCCCCCC(=O)OCC` was tested. Which outcome did it give?
A: The outcome was “inactive”.

Q: For `CCCCCC(=O)O[C@]1(C(C)=O)CC[C@H]2[C@@H]3CCC4=CC(=O)CC[C@]4(C)[C@H]3CC[C@@]21C`, which AC50 is on record?
A: Its AC50 is 33.2 µM (active).

Q: Which outcome does the source give for `Cc1ccc(C(C)(C)O)cc1` here?
A: The outcome was “inactive”.

Q: Which outcome does the source give for `CCC(C)(C)C1CCC(=O)CC1` here?
A: The outcome was “inactive”.

Q: For `CCCCCCCCCCCCOC(C)=O`, which outcome is on record?
A: Its outcome is “inactive”.

Q: How did the outcome turn out when `CC(=O)Nc1cc(S(=O)(=O)O)cc2cc(S(=O)(=O)O)c(N=Nc3ccccc3)c(O)c12` was run?
A: The outcome was “inactive”.

Q: For `CC(C)=CCCC(C)=CC(=O)O`, which outcome is on record?
A: Its outcome is “inactive”.

Q: With `CCCCCc1cccc(=O)o1` as the molecule, how does the outcome read?
A: The outcome was “inactive”.

Q: How did the outcome turn out when `Cc1ccccc1S` was run?
A: Its outcome is “inactive”.

Q: `[Cl][Dy]([Cl])[Cl]` was tested. Which outcome did it give?
A: Its outcome is “inactive”.

Q: For `O=S1(=O)CC=CC1`, which outcome is on record?
A: Its outcome is “inactive”.

Q: For `O=C(OCc1ccccc1)c1ccccc1O`, which outcome is on record?
A: The outcome was “inactive”.

Q: Which outcome does the source give for `O=C(O)c1ccccc1O` here?
A: Its outcome is “inactive”.

Q: `CCCO` was tested. Which outcome did it give?
A: Its outcome is “inactive”.

Q: `C=CC(O)CCCCC` (stereo not given) was tested. Which AC50 did it give?
A: Its AC50 is 26.9 µM (active).

Q: With `COc1ccccc1NC(=O)CC(C)=O` as the molecule, how does the outcome read?
A: Its outcome is “inactive”.

Q: How did the outcome turn out when `NC(N)=S` was run?
A: Its outcome is “inactive”.

Q: How did the outcome turn out when `CC(=O)OC(C)(C)C` was run?
A: Its outcome is “inactive”.

Q: `C=C(C)C(N)=O` was tested. Which outcome did it give?
A: The outcome was “inactive”.

Q: For `O=S(=O)(O)CCCN1CCOCC1`, which outcome is on record?
A: The outcome was “inactive”.

Q: `COc1cc(OC)c2ccc(=O)oc2c1` was tested. Which outcome did it give?
A: The outcome was “inactive”.

Q: Which outcome does the source give for `C=C1CC/C=C(\C)CC[C@@H]2[C@@H]1CC2(C)C` here?
A: The outcome was “inactive”.

Q: `CC(=N[Si](C)(C)C)O[Si](C)(C)C` was tested. Which outcome did it give?
A: The outcome was “inactive”.

Q: With `CC=CC(=O)C1=C(C)C=CCC1(C)C` as the molecule, how does the outcome read?
A: Its outcome is “inactive”.
